Test results published in PubChem BioAssay AID1159580 (chemical genetic matrix, 2015).
Out of some 5,500 compounds screened, about 2,000 (36%) were called active. Not shown: some 18% with an inconclusive outcome. No stated cut-off is given here; in the data, active means normalized growth mostly below about 0.91 (no sharp cut-off); inconclusive means no clear call, values can overlap the other calls; inactive means mostly above about 0.92. Some of the results follow.

Test: chemical genetic growth profiling, strain panel (AID 1159580);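 further: tested at 20 µM; growth read once vehicle control cultures reached saturation at 30 °C; 1 = growth at the plate median or of vehicle wells; lower values mean less growth of the strain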
Conditions: growth OD

Measured: normalized growth

COc1ccc2cc([C@H](C)CO)ccc2c1
inactive: S. cerevisiae deletion strains, locus YJR066W, strain TOR1, hits give low values 0.935 | S. cerevisiae deletion strains, locus YJR075W, strain HOC1, hits give low values 0.998 | S. cerevisiae deletion strains, locus YKL009W, strain mrt4, hits give low values 0.935 | S. cerevisiae deletion strains, locus YKL068W, hits give low values 0.975 | S. cerevisiae deletion strains, locus YKL085W, strain MDH1 (second series), hits give low values 0.949 | S. cerevisiae deletion strains, locus YKL085W, strain MDH1, hits give low values 0.949 | S. cerevisiae deletion strains, locus YKL160W, strain elf1, hits give low values 1 | S. cerevisiae deletion strains, locus YKL190W, strain CNB1, hits give low values 0.995 | S. cerevisiae deletion strains, locus YKR001C, strain vps1, hits give low values 0.97 | S. cerevisiae deletion strains, locus YKR026C, strain gcn3, hits give low values 1.01 | S. cerevisiae deletion strains, locus YKR091W, strain srl3, hits give low values 1.01 | S. cerevisiae deletion strains, locus YLL001W, strain dnm1, hits give low values 1.01 | S. cerevisiae deletion strains, locus YLL026W, hits give low values 1.01 | S. cerevisiae deletion strains, locus YLL041C, strain sdh2, hits give low values 1.01 | S. cerevisiae deletion strains, locus YLR027C, strain aat2, hits give low values 1.01 | S. cerevisiae deletion strains, locus YLR039C, strain RIC1, hits give low values 0.991 | S. cerevisiae deletion strains, locus YLR058C, strain SHM2, hits give low values 0.977 | S. cerevisiae deletion strains, locus YLR102C, strain apc9, hits give low values 0.966 | S. cerevisiae deletion strains, locus YLR113W, strain HOG1, hits give low values 0.929 | S. cerevisiae deletion strains, locus YLR221C, strain rsa3, hits give low values 1.01 | S. cerevisiae deletion strains, locus YLR258W, strain gsy2, hits give low values 1.01 | S. cerevisiae deletion strains, locus YLR262C, strain YPT6 (second series), hits give low values 1.01 | S. cerevisiae deletion strains, locus YLR262C, strain YPT6, hits give low values 0.9 | S. cerevisiae deletion strains, locus YLR268W, strain sec22, hits give low values 1.03 | S. cerevisiae deletion strains, locus YLR320W, strain mms22, hits give low values 1.02 | S. cerevisiae deletion strains, locus YLR330W, strain CHS5, hits give low values 0.992 | S. cerevisiae deletion strains, locus YLR342W, strain FKS1 (second series), hits give low values 0.969 | S. cerevisiae deletion strains, locus YLR342W, strain FKS1, hits give low values 1.01 | S. cerevisiae deletion strains, locus YLR357W, strain rsc2, hits give low values 1 | S. cerevisiae deletion strains, locus YLR370C, strain arc18, hits give low values 1.01 | S. cerevisiae deletion strains, locus YLR371W, strain rom2, hits give low values 0.918 | S. cerevisiae deletion strains, locus YLR384C, strain iki3, hits give low values 1.01 | S. cerevisiae deletion strains, locus YLR418C, strain cdc73, hits give low values 0.968 | S. cerevisiae deletion strains, locus YML016C, strain PPZ1, hits give low values 0.989 | S. cerevisiae deletion strains, locus YML032C, strain rad52, hits give low values 0.989 | S. cerevisiae deletion strains, locus YML120C, strain ndi1, hits give low values 1.01 | S. cerevisiae deletion strains, locus YMR058W, strain fet3, hits give low values 1.01 | S. cerevisiae deletion strains, locus YMR078C, strain ctf18, hits give low values 0.969 | S. cerevisiae deletion strains, locus YMR125W, strain sto1, hits give low values 1.01 | S. cerevisiae deletion strains, locus YMR129W, hits give low values 1.02 | S. cerevisiae deletion strains, locus YMR205C, strain PFK2, hits give low values 1.02 | S. cerevisiae deletion strains, locus YMR223W, strain ubp8, hits give low values 0.964 | S. cerevisiae deletion strains, locus YMR231W, strain pep5, hits give low values 1.01 | S. cerevisiae deletion strains, locus YMR263W, strain SAP30, hits give low values 0.985 | S. cerevisiae deletion strains, locus YMR307W, strain GAS1, hits give low values 1.04 | S. cerevisiae deletion strains, locus YNL067W, strain RPL9B, hits give low values 0.991 | S. cerevisiae deletion strains, locus YNL071W, strain lat1, hits give low values 1.01 | S. cerevisiae deletion strains, locus YNL128W, strain TEP1, hits give low values 0.979 | S. cerevisiae deletion strains, locus YNL153C, strain GIM3, hits give low values 0.996 | S. cerevisiae deletion strains, locus YNL183C, strain NPR1, hits give low values 0.917 | S. cerevisiae deletion strains, locus YNL209W, strain ssb2, hits give low values 1.01 | S. cerevisiae deletion strains, locus YNL233W, strain BNI4, hits give low values 1.01 | S. cerevisiae deletion strains, locus YNL248C, strain rpa49, hits give low values 0.968 | S. cerevisiae deletion strains, locus YNL250W, strain rad50, hits give low values 0.956 | S. cerevisiae deletion strains, locus YNL271C, strain bni1, hits give low values 0.979 | S. cerevisiae deletion strains, locus YNL298W, strain CLA4, hits give low values 0.949 | S. cerevisiae deletion strains, locus YNL307C, strain MCK1, hits give low values 0.97 | S. cerevisiae deletion strains, locus YNL322C, strain KRE1 (second series), hits give low values 1.01 | S. cerevisiae deletion strains, locus YNL322C, strain KRE1, hits give low values 0.996 | S. cerevisiae deletion strains, locus YNR049C, strain mso1, hits give low values 1.01 | S. cerevisiae deletion strains, locus YNR052C, strain pop2, hits give low values 0.975 | S. cerevisiae deletion strains, locus YOL006C, strain TOP1, hits give low values 0.91 | S. cerevisiae deletion strains, locus YOL012C, strain htz1 1.3 | S. cerevisiae deletion strains, locus YOL147C, strain pex11, hits give low values 0.941 | S. cerevisiae deletion strains, locus YOR001W, strain rrp6, hits give low values 1.02 | S. cerevisiae deletion strains, locus YOR061W, strain CKA2, hits give low values 0.968 | S. cerevisiae deletion strains, locus YOR069W, strain VPS5, hits give low values 0.988 | S. cerevisiae deletion strains, locus YOR070C, strain gyp1, hits give low values 1.01 | S. cerevisiae deletion strains, locus YOR080W, strain dia2, hits give low values 1.01 | S. cerevisiae deletion strains, locus YOR083W, strain WHI5, hits give low values 1.01 | S. cerevisiae deletion strains, locus YOR106W, strain vam3, hits give low values 1 | S. cerevisiae deletion strains, locus YOR136W, strain idh2, hits give low values 0.977 | S. cerevisiae deletion strains, locus YOR144C, strain elg1, hits give low values 0.978 | S. cerevisiae deletion strains, locus YOR184W, strain ser1, hits give low values 0.95 | S. cerevisiae deletion strains, locus YOR231W, strain MKK1, hits give low values 0.937 | S. cerevisiae deletion strains, locus YOR265W, strain rbl2, hits give low values 1.01 | S. cerevisiae deletion strains, locus YOR270C, strain vph1, hits give low values 0.997 | S. cerevisiae deletion strains, locus YOR290C, strain snf2, hits give low values 0.998 | S. cerevisiae deletion strains, locus YOR316C, strain cot1, hits give low values 0.976 | S. cerevisiae deletion strains, locus YPL051W, strain arl3, hits give low values 1.01 | S. cerevisiae deletion strains, locus YPL055C, strain LGE1, hits give low values 0.98 | S. cerevisiae deletion strains, locus YPL078C, strain atp4, hits give low values 1.01 | S. cerevisiae deletion strains, locus YPL106C, strain sse1, hits give low values 1.04 | S. cerevisiae deletion strains, locus YPL240C, strain hsp82, hits give low values 1.01 | S. cerevisiae deletion strains, locus YPL241C, strain CIN2, hits give low values 0.985 | S. cerevisiae deletion strains, locus YPL256C, strain CLN2, hits give low values 0.924 | S. cerevisiae deletion strains, locus YPR119W, strain clb2, hits give low values 0.971 | S. cerevisiae deletion strains, locus YPR141C, strain kar3, hits give low values 0.959 | S. cerevisiae deletion strains, locus YPR163C, strain tif3, hits give low values 0.978 | S. cerevisiae deletion strains, locus YPR167C, strain met16, hits give low values 0.977 | S. cerevisiae deletion strains, strain wtn01, hits give low values 0.968 | S. cerevisiae strains, strain wild type, hits give low values 0.979
